Bioassay records: PubChem, National Center for Advancing Translational Sciences (NCATS)
The entries come from a sample that favours hits as a whole.
Pf Dd2 growth – blocks in vitro growth of P. falciparum Dd2. Potency, µM (top dose mostly 28.9 µM), for inactives: at the top dose activity, negative = inhibition, actives largely listed as inhibitors. P. falciparum Dd2 growth, SYBR Green, 72 h. 120,000 tested, 4.3% active; active means well fitted inhibition curve with a large enough effect;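 further: plate controls were DMSO vehicle for no effect and reference drug for full effect; nearly all actives have a fitted effect of over 65% in size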
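Infected erythrocytes (Dd2, 0.3% parasitemia, 2.5% hematocrit final) are added to compound in RPMI-1640/Albumax II medium, grown 72 h at 37C in low oxygen, then lysed with saponin/Triton-X containing SYBR Green and read by fluorescence.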
* hit, by the source's call; [ ] = remark or other dose. Potency means the concentration at half of the fitted maximal effect.

CCOc1ccc(CC(=O)NC2CCN(c3cc(-c4ccccc4)[nH]n3)CC2)cc1 was read as Pf Dd2 growth -5.0%.
For CN1C(=O)c2cccn2CC1CNC(=O)c1n[nH]c(=O)c2ccccc12 (stereo unspecified) the results were Pf Dd2 growth 16.0%.
O=C(Nc1cccc(C(F)(F)F)c1)c1cnc2c(c1)N(Cc1ccccc1)CCC2 was read as Pf Dd2 growth -17.8%[44.1 µM].
Screening CCCCc1ccc(NC(=O)N2CCCC2c2nncn2C2CCCC2)cc1 (stereo unspecified) returned Pf Dd2 growth -23.3%.
CNC(=O)c1ccc2c(c1)C1(CCN(CC3CC3)C1)CN2Cc1ccccc1 (stereo unspecified) was read as Pf Dd2 growth 79.5%[44.1 µM].
`NS(=O)(=O)c1ccsc1C(=O)N1CCCC2(CCNCC2)CC1` gave Pf Dd2 growth -4.2%.
For CCc1cccc(C)c1Nc1c(-c2ccccc2)nc2sccn12 the results were Pf Dd2 growth -9.4%.
For Cc1ccsc1C(=O)N1CC2CC(C1)[C@H]1CCCC(=O)N1C2 (stereo partly specified) the results were Pf Dd2 growth -6.5%.
`O=C(Cn1cc2c(n1)CCCC2)Nc1cc(C(F)(F)F)ccc1Cl` gave Pf Dd2 growth 7.08µM*.
`CC(C)(C)OC(=O)N1CCC(c2c(C(=O)O)cnn2-c2ccc(F)cc2F)CC1` gave Pf Dd2 growth 4.7%.
Screening CCCCN(Cc1ccccc1)S(=O)(=O)c1cc(Br)cc2c1N(C(C)=O)CC2 returned Pf Dd2 growth inactive.
`C=CCNC(=O)N[C@H]1[C@H](O)[C@@H](N2CCN(C(C)=O)CC2)[C@@H]2OC[C@H]1O2` gave Pf Dd2 growth 11.0%[44.1 µM].
Screening O=C(Cc1ccccc1Cl)N1CCC[C@H]1c1nc(-c2ccccc2)no1 returned Pf Dd2 growth -17.5%.
Screening COc1cccc(F)c1C(=O)N1CC(=O)N(c2ccc(Cl)cc2)CC1C (stereo unspecified) returned Pf Dd2 growth 2.8%.
COc1cc(NC(=O)Cn2c(C)cc3nc4n(c(=O)c32)CCCCC4)cc(OC)c1OC was read as Pf Dd2 growth inactive.
`O=C(NCC(c1cccnc1)N1CCOCC1)C(=O)Nc1ccc(Cl)cc1` (stereo unspecified) gave Pf Dd2 growth -13.7%.
`O=C(NCc1ccco1)Nc1cccc(-c2ccc(N3CCCC3)nn2)c1` gave Pf Dd2 growth 11.2µM*.
For COc1ccc(C(=O)N2CCCC2c2nc(CCOCC3CC3)no2)cc1 (stereo unspecified) the results were Pf Dd2 growth -26.4%.
For COc1ccc(CN2CCn3c(nn(-c4ccc(F)cc4F)c3=O)C2)cc1 the results were Pf Dd2 growth -0.5%.
`Cn1nccc1C(=O)N1CCC2(CC1)OC(=O)N(Cc1ccccc1C#N)C2(C)c1ccccc1` (stereo unspecified) gave Pf Dd2 growth 10µM*.
Screening COc1ccccc1N1CCN(C(=O)C2N(C(C)C)C(=O)C23CCCC3)CC1 (stereo unspecified) returned Pf Dd2 growth -2.7%.
For O=C(NCc1cccnc1)[C@@H]1C[C@@H](O)CN1C1CCN(C(=O)c2cccs2)CC1 the results were Pf Dd2 growth 15.6%.
Screening Cc1cc(Cl)ccc1S(=O)(=O)N1CCc2nn(C)c(=O)n2CC1 returned Pf Dd2 growth inactive.
Screening CCn1c(CN2CCC(C)CC2)nc2cc(NC(=O)c3cccc([N+](=O)[O-])c3)ccc21 returned Pf Dd2 growth 6.31µM*.
COc1cccc(C(CC(=O)NC2CCCCC2)c2c[nH]c3ccccc23)c1OC (stereo unspecified) was read as Pf Dd2 growth -0.9%.
For O=C(NCCCN1CCCC1=O)c1cn2ccnc(-c3ccc(F)cc3)c2n1 the results were Pf Dd2 growth -13.8%.
`CC(C)(C)c1cc(C[C@H]2CNCC[C@H]2CC(=O)N2CCCCC2)no1` gave Pf Dd2 growth inactive.
For Cc1cc(C2CCCN2C(=O)c2cc(C)c(C)c(S(N)(=O)=O)c2)on1 (stereo unspecified) the results were Pf Dd2 growth -4.4%.
`COCC(=O)N1CCC(Oc2ccccc2C(=O)N(C)Cc2ncccc2C)CC1` gave Pf Dd2 growth -3.3%.
Screening COc1ccc(C(=O)N2CCC3(CC2)OCC(C(=O)NC2CC2)N3C(=O)c2ccc(F)cc2)cc1 (stereo unspecified) returned Pf Dd2 growth -27.6%.
For CN1C(=O)[C@@H]2C[C@@H](CN2Cc2ccc3ccccc3n2)Oc2ccccc21 the results were Pf Dd2 growth inactive.
Screening Cn1cccc1CN1CCC2(C1)C(=NC1CCCC1)NC(=O)N2c1cc(F)cc(F)c1 (stereo unspecified) returned Pf Dd2 growth 8.91µM*.
`O=C(NC1CCS(=O)(=O)C1)C1CCN(c2cnn(Cc3ccccc3)c(=O)c2)C1` (stereo unspecified) gave Pf Dd2 growth -20.6%.
`COc1ccc(C(=O)N2C[C@@H](Oc3cccnc3)C[C@H]2C(N)=O)c(OC)c1` gave Pf Dd2 growth 7.8%.
`CCn1ccc(C(=O)N2CC(C(=O)NCCc3ccncc3)C3(CCOCC3)C2)n1` (stereo unspecified) gave Pf Dd2 growth 10.0%.
N#Cc1ccc(CN2CCCC3(Cc4ccccc4CNC3=O)C2)cc1 (stereo unspecified) was read as Pf Dd2 growth -23.5%.
Screening COCCNC(=O)c1coc(CN2CCN(C/C=C/c3ccccc3)CC2)n1 returned Pf Dd2 growth -28.5%.
CCN1c2cc(C(=O)NCc3cc(F)ccc3F)ccc2C(=O)N2CCCCC21 (stereo unspecified) was read as Pf Dd2 growth 3.98µM*.
`COc1cccc(CNC(=O)[C@@H]2C[C@@H](O)CN2C2CCN(C(=O)c3cnccn3)CC2)c1` gave Pf Dd2 growth 11.5%.
`COc1ccc(NC(=O)N2C[C@@H](F)C[C@H]2C(=O)N2CCCCC2)cc1OC` gave Pf Dd2 growth -6.2%.
`COc1ccc(CNC(=O)C(=O)Nc2ccc(OC)cc2OC)cc1` gave Pf Dd2 growth 5.62µM*.
For O=C(c1ccc(F)cc1)c1cn(Cc2ccccc2F)c2cc3c(cc2c1=O)OCCO3 the results were Pf Dd2 growth 61.2%[5.79 µM].
CN1CCC(N2CCN(C(=O)C3CCOCC3)CC2)C1=O (stereo unspecified) was read as Pf Dd2 growth -1.7%.
Screening CCC1(O)CCC12CCN(C(=O)c1cccs1)CC2 (stereo unspecified) returned Pf Dd2 growth -14.9%.
O=C(c1ccc(Cl)cc1)c1cn(Cc2ccccc2)c2cc3c(cc2c1=O)OCCO3 was read as Pf Dd2 growth 11.2µM*.
For CC(C)(C)NC(=O)CN1C(=O)NC2(CCC(C(C)(C)C)CC2)C1=O (stereo unspecified) the results were Pf Dd2 growth -24.3%.
`CCOc1ccc(-n2c(SCC(=O)NC3CCCCC3)nc3c([nH]c4ccccc43)c2=O)cc1` gave Pf Dd2 growth -15.5%.
Screening O=C(Nc1ccc(C(F)(F)F)cc1)N1CCC2(CC1)C(=O)NCN2Cc1ccc(Cl)cc1 returned Pf Dd2 growth -5.0%.
`Cc1ccc(OC2(C(=O)NCc3cccc(N(C)C)c3)CCNCC2)cc1` gave Pf Dd2 growth -26.5%.
Cc1nnc(-c2cc(-c3cccc(O)c3)ccn2)n1CCc1ccccc1 was read as Pf Dd2 growth inactive.
Cc1cccn2c(CC(=O)N3Cc4[nH]cnc4CC3C(=O)O)cnc12 (stereo unspecified) was read as Pf Dd2 growth 2.2%.
